Screens from PubChem BioAssay.
Pf growth 48h: inhibits P. falciparum growth in the first generation, 48 h; P. falciparum luciferase growth in erythrocytes, 48 h; Potency, µM (top dose mostly 28.7 µM), for the others: at the highest dose activity change, negative = inhibition, most hits filed as inhibitors; 310,000 compounds, 5.9% hits; AID 504832; note: potency is the fitted concentration of half-maximal effect
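Firefly luciferase activity from engineered P. falciparum reports growth; inhibitors lower the luminescent signal. Cultures contained 2% hematocrit erythrocytes at 0.1% final parasitemia.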
Pf growth 96h: inhibits malaria parasite growth, 96 h; Potency, µM (highest dose often 28.7 µM), inactives show top-dose activity change, negative = inhibition, actives largely listed as inhibitors; P. falciparum luciferase reporter growth, 96 h; 320,000 compounds, 6.9% hits; note: potency is the fitted concentration of half-maximal effect
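P. falciparum expressing integrated firefly luciferase, in erythrocytes at 2% hematocrit, 0.05% parasitemia, incubated with compounds 96 h at 37 C, 5% CO2. Growth inhibition read as loss of luminescence; two-generation exposure targets delayed-death apicoplast inhibitors.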
HCV inh: HCV inhibition; Huh7.5.1 HCVcc-Cre infection, luciferase reporter, 44 h; Potency, µM (doses to about 41.8 µM), for the others: top-dose activity change, negative = inhibition, usual class: inhibitors; 340,000 compounds, 3.4% hits; note: potency is the fitted concentration of half-maximal effect
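Whole-lifecycle infectious HCVcc-Cre system; cells 1,000/well, compound then virus (~0.5 moi) added 4 h after plating, 44 h culture. Luciferase read 15 sec following 15 min substrate incubation, room temp.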
HCMV inh: human cytomegalovirus inhibition; AID 1259415; HFF cells, HCMV-luciferase reporter, 72 h; active compounds read low; 410,000 compounds, 4.5% hits; activity change, negative = inhibition, % at 57.5 µM; in the data active = activity change below about -60%; inconclusive = no clear call, values can overlap the other calls; inactive = above about -39%
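Inhibition of viral replication was scored as loss of reporter luminescence in HFFs infected with HCMV-luciferase (MOI 1 PFU/cell) for 72 h; compounds tested at 2 doses, normalized to buffer and Salinomycin controls.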
Active calls of the source: *; ? = inconclusive; . = not tested or not shown; ! = a repeat was not active; [ ] = another dose, or the depositor's remark. Sampled rows, rich in hits. Any-hit rate of the full collection: about 13%. Unless noted, calls come from the whole dose curve; as a rule, active = well fitted inhibition curve with a large enough effect; inconclusive = small, poorly fitted or top-dose-only effect, or another doubt; inactive = no such curve, though single readings can be large or run the other way. % is set by controls: 0 for no effect and ±100 for the full control effect.

SMILES	Pf growth 48h	Pf growth 96h	HCV inh	HCMV inh
C#CCNC(=O)C1=C[C@@H](c2csc3ccccc23)C[C@@H](OCc2ccc(CO)cc2)O1	?	5.2µM*	-24%	-17
CCC(C)(C)NC(=O)c1cc(C(=O)OC)cc([N+](=O)[O-])c1	.	6%	15%	-13
COc1ccc(CCNC(=O)C(C)n2nc(C)n3c(cc4occc43)c2=O)cc1OC (centres undefined)	2%	13µM*	5%	-3
COc1cc(OC)c(OC)cc1/C=C1\CC(C)C/C(=C\c2cc(OC)c(OC)cc2OC)C1=O (centres undefined)	4.7µM*	?	?	-99*
S=C(NCc1ccc(Cl)cc1)Nc1ccncc1	13µM*	0%	6.3µM*	?
Cc1cccc(C)c1OCC(=O)NCc1nnc(SCC(=O)NC2CCCCC2)n1C	12µM*	27%	-1%	9
CCCN(C(=O)c1ccc2c(SCC(=O)O)c3c(nc2c1)CCC3)c1cccc(C)c1	0%	-22%	12%	-60*
COc1ccc(OC)c(S(=O)(=O)N(C)CC(=O)Nc2cc(Cl)ccc2OC)c1	9.3µM*	7.4µM*	11µM*	5
O=C(CSc1ncc2c(n1)-c1ccccc1N(Cc1ccc(F)cc1)S2(=O)=O)NCCc1ccccc1	.	.	.	2
CN(C)S(=O)(=O)N(CC(=O)Nc1ccc(Br)cc1F)c1ccccc1	.	.	.	-5
CN(C)CCCN1c2ccccc2Sc2ccccc21	?	?	-18%[8.37 µM]	?
O=C(CN1CCCC1)Nc1ccc(OCc2ccccc2)cc1	7%	6%	10µM*	46
O=C(CCc1ccccc1)Nc1cc2c3c(c1)CCC(=O)N3CCC2	-10%	46%	?	-99*
COc1ccc(OC)c(NC(=O)COc2ccc3c(c2)CCC3)c1	13µM*	?	?	0
COc1cc(C)cc2oc(=O)c(CC(=O)N3CCN(C(=O)C4COc5ccccc5O4)CC3)c(C)c12 (centres undefined)	?	1%	10µM*	-39
Cc1ccccc1CSc1nc2ccccc2c(=O)n1C	9.3µM*	?	1%	?
COc1ccc(N2CCN(C(=O)Cc3c(C(=O)O)c(C)cn3C)CC2)cc1	.	.	.	-7
COC(=O)C1=C(C)N(CC2CC2)C(=NCc2cc(OC)c(OC)c(OC)c2)N[C@H]1c1ccccc1	3%	12µM*!	-8%	.
O=[N+]([O-])c1ccc(NC(=S)NCc2ccc(F)cc2)cc1	?	4.1µM*	?	-99*
O=C(c1cccs1)N1CCCc2cc(NS(=O)(=O)c3ccc(F)cc3F)ccc21	.	.	.	2
O=C(CSc1ccccn1)Nc1nc2ccccc2s1	45%	2.9µM*	-19%	-66*
O=C(c1cc2nc(-c3ccc(Cl)cc3)cc(C(F)(F)F)n2n1)N1CCOCC1	4%	10µM*	-12%	-32
COc1cccc(CC(=O)Nc2ccc3nc(Nc4cccc(C(F)(F)F)c4)cc(C)c3c2)c1	.	.	.	-72*
O=C1CSC(c2cccs2)N1c1nncs1 (centres undefined)	.	.	.	10
CC1CCN(S(=O)(=O)c2ccc(C(=O)Nc3sc4c(c3C(N)=O)CC(C)(C)NC4(C)C)cc2)CC1	.	.	.	-9
SMILES	Pf growth 48h	Pf growth 96h	HCV inh	HCMV inh
COc1ccccc1NCCC(=O)O	0%	29%	-2%	0
COc1cccc(N2CCN(C(=O)C3Cc4ccccc4N3C(C)=O)CC2)c1 (centres undefined)	.	.	.	19
COc1ccc(NC(=O)CC2C(=O)N(c3ccccc3)C(=O)N2CCc2sccc2C)cc1 (centres undefined)	.	.	.	2
CC1Cc2ccccc2N1Cc1nc2cc(Cl)ccc2c(=O)[nH]1 (centres undefined)	.	?	5%	11
COc1ccccc1N1CCN(C(=O)COc2cc(C)cc3oc(=O)cc(C)c23)CC1	-20%	?	8.9µM*	9
CC(C)N(CCCNC(=O)C1CCN(C(=O)c2cc3sccc3n2C)CC1)Cc1ccccc1	?	12µM*	?	.
NC(=O)CSc1nnc(-c2cccc(S(=O)(=O)N3CCOCC3)c2)n1C1CCCCCC1	.	?	-10%	-19
CC(C)(C)C(=O)NCC(c1ccc2c(c1)OCO2)N1CCOCC1 (centres undefined)	.	.	.	24
CCCCN1C(=O)C(O)(CC(=O)c2ccc(C)cc2C)c2cc(Br)ccc21 (centres undefined)	.	.	.	-35
